# Data taken from PubChem BioAssay (NCI).
# About 79,000 compounds went through this panel and 15% of them were active in at least one assay; those are over-represented in the sample as a whole. Values without a mark were called inactive. Activity calls are given as the source filed them. Cut-off read from the data, not from the text of the source: active = growth inhibition above about 70%; inactive = the rest.
# Assay: NCI Yeast Anticancer Drug Screen. Data for the mec2-1 strain (AID 157)
# Details: S. cerevisiae mec2-1 strain, active compounds read high
# Procedure: Growth inhibition of yeast strains with defined genetic alterations is measured as a screen for potential anti-cancer activity. Selected strains with alterations in DNA damage repair or cell cycle control were exposed to compounds and growth inhibition was measured relative to vehicle treated controls. The strain used in this assay is mec2-1
# [1] = at 5.0 µM (retest, dose inferred, filed as 0.5)
# [2] = at 50.0 µM (retest, dose inferred, filed as 5.0)
SMILES,growth inhibition [1],growth inhibition [2],growth inhibition (at 50.0 µM)
NC(N)=Nc1ccc(Cc2ccc(N=C(N)N)cc2)cc1,0%,-4%,-58%
CC(C)N(CC(=O)c1ccc2cc(Cl)c3ccccc3c2c1)C(C)C,34%,98% (active),98.6% (active)
CC(C)(C)OC(=O)c1ccc(NCC2=C(Br)C(=O)C=CC2=O)cc1,12%,99% (active),94% (active)
C[N+]1=C(/C=C\c2ccc(O)c3ccccc23)C(C)(C)c2ccccc21,3%,89% (active),50.2%
Cn1nc2c(c(Cl)c1=O)Nc1ccccc1O2,-9%,-34%,-30.4%
CC[N+](C)(CC)CCC[n+]1c(-c2ccccc2)c2cc(N)ccc2c2ccc(N)cc21,1%,27%,44.2%
Cc1c(N2CCCC2)cc2c(c1NC(=O)c1ccccc1Cl)C(C)(C)CC2(C)C,-2%,89% (active),59.5%
CCCCOC(=O)c1cnc[nH]c1=O,2%,3%,-2.65%
O=C1CCC(Cc2ccc(C(F)(F)F)cc2)C(=O)N1 (configuration not stated),-1%,3%,22.1%
CCS(=O)(=O)c1ccc(NC(=O)OC2CCCCCCC2)cc1,16%,86% (active),80.6% (active)
O=S(=O)(Nc1ccc(Cl)cc1)c1ccccc1,-14%,32%,46%
CCCCOC(=O)c1ccc(O)c(OC)c1,-10%,4%,-3.2%
Nc1ccc(O)c2ccccc12,-4%,83% (active),63.8%
CCCCCCCCN(CCCCCCCC)Cc1ccc(Br)cc1,96% (active),100% (active),99.5% (active)
